# The supplement of paper PMC10105736
# Unmarked numbers belong to inactive results.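 Rule for the calls: active = MAPPIT score above the 99th percentile of random reference set scores in the same batch; inactive = at or below it.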
# B1: CG1161 (protein)
# chain: MAHKRLFVYAVLLVICYLVGVTWAETAAQTFPAIGTNSNNNSNAQPAPVPAPAAPAAAAPLAKQVSAPTAAPPAKVIGQPVLAAPGKNSSNSSSTTECVCAGALLPRLDANGKELPICAECKCSHVARNTTLIKVVVIIVIWIISILVIYMLFLMCLDPLLNKRVKANYQEHTNEDDEPTPPLPAVNNQELSARANVLNRVGHQQDKWKRQVREQRRHIYDRHTMLN
# B2: croc (protein)
# chain: MHTLFSDQNSFTRHYAQTAAGYGSASAVAAASSASAAAAAHYAYDQYSRYPYSASAYGLGAPHQNKEIVKPPYSYIALIAMAIQNAADKKVTLNGIYQYIMERFPYYRDNKQGWQNSIRHNLSLNECFVKVARDDKKPGKGSYWTLDPDSYNMFDNGSFLRRRRRFKKKDVMREKEEAIKRQAMMNEKLAEMKPLKLMTNGILEAKHMAAHAAHFKKEPLMDLGCLSGKEVSHAAMLNSCHDSLAQMNHLAGGGVEHPGFTVDSLMNVYNPRIHHSAYPYHLNEDNLATVASSQMHHVHHAAAAHHAQQLQRHVAHVAHPLTPGGQGAGGQSSGHSPTTISTPHGPAHGGWYTPETPPSEPVPHNGQQGTPTHPGHNNNNSSSVLNHNGVGNGGGGGGGGGGGSSSVLTSSPTSALGFRDMIFEQNQSCQLDTGSPTGSLQSASPPASASVAAASAAAAAAVISSHHHHHHHHAALSGNLGQLGQLSNLSHYRPHVGHYQEYGIKYGV
# B3: ND-ACP (protein)
# chain: MSFTQIARSCSRLAATLAPRRVASGILIQSQASRMMHRIAVPSMTSQLSQECRGRWQTQLVRKYSAKPPLSLKLINERVLLVLKLYDKIDPSKLNVESHFINDLGLDSLDHVEVIMAMEDEFGFEIPDSDAEKLLKPADIIKYVADKEDVYE
# B4: Sce (protein)
# chain: MTSLDPAPNKTWELSLYELQRKPQEVITDSTEIAVSPRSLHSELMCPICLDMLKKTMTTKECLHRFCSDCIVTALRSGNKECPTCRKKLVSKRSLRADPNFDLLISKIYPSREEYEAIQEKVMAKFNQTQSQQALVNSINEGIKLQSQNRPQRFRTKGGGGGGGGGGNGNGAANVAAPPAPGAPTAVGRNASNQMHVHDTASNDSNSNTNSIDRENRDPGHSGTSAASAITSASNAAPSSSANSGASTSATRMQVDDASNPPSVRSTPSPVPSNSSSSKPKRAMSVLTSERSEESESDSQMDCRTEGDSNIDTEGEGNGELGINDEIELVFKPHPTEMSADNQLIRALKENCVRYIKTTANATVDHLSKYLAMRLTLDLGADLPEACRVLNFCIYVAPQPQQLVILNGNQTLHQVNDKFWKVNKPMEMYYSWKKT
# B5: H15 (protein)
# chain: MLLSNQPANTKPQQTPSPSQTQNFKSKLQQQIVSAAAAAAANIANGSSHHHHHQNHHHHHPLNNHHNHNHNQHNISFATDFSIAAIMARGGNAPSSREPSERSLSPASVERYSGQDADDDVDVDVVDCSDSEMPSATAAAAAAATTAAAAAAALQAQQQARQALRVAQQQQQQQQQQRQQTHHHATTGKQQRQHHNHHSSNTNNSSNSGNSNTNSKSSSQRGRSAAAVGAAATPSPPPPPPSQSPEELERLSPEESPAQQPTPKIVGSCNCDDLTPVQCHLETKELWDKFHELGTEMIITKSGRRMFPTVRVSFSGPLRQIQPADRYAVLLDVVPLDSRRYRYAYHRSSWLVAGKADPPPPSRIYAHPDCPLSPEALRKQVVSFEKVKLTNNEMDKSGQVVLNSMHRYQPRIHLVRLSHGQSIPGSPKELQDMDHKTFVFPETVFTAVTAYQNQLITKLKIDSNPFAKGFRDSSRLSDFDRDPMDAFFFDQHMRTAPLRFFPDPLMSQLTPQEADAASMALLEKARQHLQMFGRSPYTEMLLPHLYQRSAAPPPPPPAPHLSAFQLGMWQQQWPQLTAGFLASANQQAALALAAAGANRTPPPSMAVAPPAPATPTSSCGSASPDLRARPQLNHYPQRFSPYQVPQHQASPPASNRAESP
# B6: eEF1beta (protein)
# chain: MAFGDVTTPQGLKELNAFLADNSYISGYTPSKADLSVFDALGKAPSADNVNVARWYRHIASFEAAERAAWSGTPLPQLAGGKPTVAAAAKPAADDDDDVDLFGSDDEEDEEAERIKQERVAAYAAKKSKKPALIAKSSVLLDVKPWDDETDMKEMENNVRTIEMDGLLWGASKLVPVGYGINKLQIMCVIEDDKVSIDLLQEKIEEFEDFVQSVDIAAFNKI
# B7: Snp (protein)
# chain: MALIKLARQLGLIDTIYVDGARPDPNNDPEESFNEDEVTEANSVPAKSKKSRKSKRLAMQPYSYVIAVDFEATCWEKQAPPEWREAEIIEFPAVLVNLKTGKIEAEFHQYILPFESPRLSAYCTELTGIQQKTVDSGMPLRTAIVMFNEWLRNEMRARNLTLPKMNKSNILGNCAFVTWTDWDFGICLAKECSRKGIRKPAYFNQWIDVRAIYRSWYKYRPCNFTDALSHVGLAFEGKAHSGIDDAKNLGALMCKMVRDGALFSITKDLTPYQQLNPRFVL
# B8: GstE14 (protein)
# chain: MSQPKPILYYDERSPPVRSCLMLIKLLDIDVELRFVNLFKGEQFQKDFLALNPQHSVPTLVHGDLVLTDSHAILIHLAEKFDEGGSLWPQEHAERMKVLNLLLFECSFLFRRDSDFMSATVRQGFANVDVAHHERKLTEAYIIMERYLENSDFMAGPQLTLADLSIVTTLSTVNLMFPLSQFPRLRRWFTAMQQLDAYEANCSGLEKLRQTMESVGSFQFPSSSAVVTEKVE
# B9: peg (protein)
# chain: MKLSAVLLAIALLALSLVQCLGLPDPSTKCVMECDTQEYRSICAADDKGSTKTYRNLCVMKTENCLQNANFQKISDKECP
# B10: rst (protein)
# chain: MLHTMQLLLLATIVGMVRSSPYTSYQNQRFAMEPQDQTAVVGARVTLPCRVINKQGTLQWTKDDFGLGTSRDLSGFERYAMVGSDEEGDYSLDIYPVMLDDDARYQCQVSPGPEGQPAIRSTFAGLTVLVPPEAPKITQGDVIYATEDRKVEIECVSVGGKPAAEITWIDGLGNVLTDNIEYTVIPLPDQRRFTAKSVLRLTPKKEHHNTNFSCQAQNTADRTYRSAKIRVEVKYAPKVKVNVMGSLPGGAGGSVGGAGGGSVHMSTGSRIVEHSQVRLECRADANPSDVRYRWFINDEPIIGGQKTEMVIRNVTRKFHDAIVKCEVQNSVGKSEDSETLDISYAPSFRQRPQSMEADVGSVVSLTCEVDSNPQPEIVWIQHPSDRVVGTSTNLTFSVSNETAGRYYCKANVPGYAEISADAYVYLKGSPAIGSQRTQYGLVGDTARIECFASSVPRARHVSWTFNGQEISSESGHDYSILVDAVPGGVKSTLIIRDSQAYHYGKYNCTVVNDYGNDVAEIQLQAKKSVSLLMTIVGGISVVAFLLVLTILVVVYIKCKKRTKLPPADVISEHQITKNGGVSCKLEPGDRTSNYSDLKVDISGGYVPYGDYSTHYSPPPQYLTTCSTKSNGSSTIMQNNHQNQLQLQQQQQQSHHQHHTQTTTLPMTFLTNSSGGSLTGSIIGSREIRQDNGLPSLQSTTASVVSSSPNGSCSNQSTTAATTTTTHVVVPSSMALSVDPRYSAIYGNPYLRSSNSSLLPPPTAV
# B11: hfp (protein)
# chain: MGSNDRASRSPRSDDQREISDMPATKRTRSDSGKSTDSKIPYLSQPLYDLKQTGDVKFGPGTRSALLGLLGGALPKLSSEQHDLVSKAKKYAMEQSIKMVLMKQTLAHQQQQLATQRTQVQRQQALALMCRVYVGSISFELKEDTIRVAFTPFGPIKSINMSWDPITQKHKGFAFVEYEIPEGAQLALEQMNGALMGGRNIKVGRPSNMPQAQQVIDEVQEEAKSFNRIYVASIHPDLSEEDIKSVFEAFGPILYCKLAQGTSLHTHKGYGFIEYANKQAMDEAIASMNLFDLGGQLLRVGRSITPPNALACPTTNSTMPTAAAVAAAAATAKIQALDAVASNAVLGLSQNTPVMAAGAVVTKVGAMPVVSAATSAAALHPALAQAAPALLPPGIFQAPTPVAPSLLGVPAGLQPLQAVVPTLPPPALLATPTLPMTVGGVGVGLVPTVATLAGAEASKGAAAAAALSAAANNAAVTAANLSENIKKAHEKQQEELQKKLMDEGDVQTLQQQENMSIKGQSARQLVMQRLMRPVDSRVIILRNMVGPEDVDETLQEEIQEECSKFGTVSRVIIFNEKQTENEDDDEAEIIVKIFVEFSAGAEAMRGKEALDGRFFGGRRVVAELYDQGIFDQGDLSG
# B12: insv (protein)
# chain: MENQYQRIVSATAREDSQARRSKPLFLNAWSQTSSVDFEVLRSISAPDPQVEVENRALRDKVRYLEAKLQQHKDLLSQIHATSARMQQASSLLAESRPPTPPAVQSHHILTPPSSEICAPAQNPQILDYKIISAPDDADAIEIRLAAESLNSLSTSADSDRLEICLGDENHQQSNHHNSQQQYRISNGIKRDGSSESADTPLQFIKRRKLQEIQLQEEIPRQNIKLPAKPQVKARNGSFTDLNKGQQQNMDNVMVSIGPNNTCVPASVFENINWSVCSLATRKLLVTIFDRETLATHSMTGKPSPAFKDQDKPLKRMLDPGKIQDIIFAVTHKCNASEKEVRNAITTKCADENKMMKIQNVKRRSSGIKHEKENII
# B13: Pof (protein)
# chain: MDSKRAALESGDGPDAKRLDTTDDQDKEASGGDGSQVMLAKHVAPYTGHGCTPPMESYLFEPTPAGSQLLPWKTSVDLDNDAELEKPTSDKKPDTAKLSRRELAKMRREHTLRALALERELTNKPGQTPASEVLLVRFPDPEITAPMLAGLSKDIRDVVLPISVAPRYCLVHLKAGADVEATICDINRVRFGTGHLRAELKPFSDEEQAEFIDPCSLYVGNIPFNMTTSAIKAYFANAMRVDIGVLKREKRARYAFVRYASPDQTMEAFKELVDSPLNSRTLTVRYRRLRKRAGMPMVQCATSFQALQSPNGDDDNTDCKVISPPPLESIIISDSDNCSDSSGNGKEDGKRKKKINEQEREIEKLKRQMAEYGAIIKSLQFRQNSLEDTFIPDLTPKVEPSVNPTGCLLGSNAVHLMRDIKKECDYLGIPDPVPATKPTTQAQDDSQKKAKRSCFGRLFTGPFRRGTSAMKTADEYEKDDRLEELYAQLERDPDP
# Experiments:
# Test in all cases: MAPPIT interaction score (arbitrary units); higher = stronger binary interaction signal, active = hit call of the paper
# nw = settings: MAPPIT configuration: N-N; pair source set: RRS
# opa = settings: MAPPIT configuration: N-N; pair source set: Finley_Y2H
# prd = settings: MAPPIT configuration: N-N; pair source set: Finley_Y2H
# orb = settings: MAPPIT configuration: N-N; pair source set: DPIM
# ord = settings: MAPPIT configuration: N-N; pair source set: Lit-BM-16
# otp = settings: MAPPIT configuration: N-N; pair source set: screen_2
# ox = settings: MAPPIT configuration: N-N; pair source set: Curagen_low_conf
# pip = settings: MAPPIT configuration: N-N; pair source set: Lit-BS-16
# poly = settings: MAPPIT configuration: N-C; pair source set: screen_3
# ras = settings: MAPPIT configuration: N-N; pair source set: Finley_Y2H
# rst = settings: pair source set: Lit-BM-16
# rux = settings: MAPPIT configuration: N-N; pair source set: Finley_Y2H
# sac = settings: MAPPIT configuration: N-N; pair source set: RRS
# salr = settings: MAPPIT configuration: N-N; pair source set: Finley_Y2H
# 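Note: HEK293T cells with Epo stimulation, STAT-responsive firefly luciferase reporter, fold induction versus unstimulated cells divided by the larger fold induction of two negative controls lacking either bait or prey.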
binder,measurement,setting,value
B1,MAPPIT interaction score,nw,0.0762
B2,MAPPIT interaction score,opa,-0.778
same,MAPPIT interaction score,prd,-0.752
B3,MAPPIT interaction score,orb,0.0809
B4,MAPPIT interaction score,ord,1.68
B5,MAPPIT interaction score,otp,0.104
B6,MAPPIT interaction score,ox,0.286
B7,MAPPIT interaction score,pip,-0.236
B8,MAPPIT interaction score,poly,-0.119
B9,MAPPIT interaction score,ras,-1.69
B10,MAPPIT interaction score,rst; MAPPIT configuration: N-C,1.64
same,MAPPIT interaction score,rst; MAPPIT configuration: N-N,0.661
B11,MAPPIT interaction score,rux,0.808
B12,MAPPIT interaction score,sac,-0.275
B13,MAPPIT interaction score,salr,0.283
